# Test results published in paper PMC12431657, “Discovery and mechanistic insights of dibenzoylmethane as a broad spectrum inhibitor of coronavirus” (PLOS Pathogens, 2025).
# Like-named read-outs stand apart in the source and are kept apart here. Among all 3,300 compounds or so, about 95 (3%) showed an effect of 50% or more. Many of the other results were omitted from the sample, so strong results are more common in it than they were. Peptide text beside a SMILES is read from it.
# Tested on: HCoV-229E
# Set-up: species or system Huh-7; HTS, protection from HCoV-229E induced cell death, luminescent cell viability (CellCounting-Lite 2.0), inhibition rate
# Settings: 24 h post infection, 1 h compound pre-incubation, 10 µM, inhibitor
Compound,229E Inhibition rate [%],"229E Inhibition rate (229E Inhibition rate, 24 h) [%]"
C=C(C)[C@@H]1CC[C@]2(C(=O)O[C@@H]3O[C@H](CO[C@@H]4O[C@H](CO)[C@@H](O[C@@H]5O[C@@H](C)[C@H](O)[C@@H](O)[C@H]5O)[C@H](O)[C@H]4O)[C@@H](O)[C@H](O)[C@H]3O)CC[C@]3(C)[C@H](CC[C@@H]4[C@@]5(C)CC[C@H](O[C@@H]6OC[C@H](O)[C@H](O)[C@H]6O[C@@H]6O[C@@H](C)[C@H](O)[C@@H](O)[C@H]6O)[C@@](C)(CO)[C@@H]5CC[C@]43C)[C@@H]12 [Pulchinenoside C],12.2,
C=C1C(=O)O[C@@H]2C[C@@]3(C)CCCC(=C)[C@@H]3C[C@H]12 [Isoalantolactone],20.6,
CC1=C2C(=O)O[C@@H](c3ccoc3)[C@]2(C)CCC1 [Fraxinellone],13.5,
C[C@@H]1C[C@H]2OC(=O)[C@@]3(C)CCC[C@@](C)([C@@H]23)[C@@]1(O)CCc1ccoc1 [Marrubiin],59.8,
"C[C@@H](O)[C@@H](C)O [2,3-Butanediol]",,20.3
O=C(CCCCCCCCc1ccc(O)c(O)c1)c1c(O)cccc1O [Malabaricone C],42.8,
CC(C)=CCc1cc(-c2coc3cc(O)cc(O)c3c2=O)cc(O)c1O [Glycyrrhisoflavone],62.7,
CC(C)=CCc1c(O)cc(O)c2c(=O)cc(-c3ccc(O)cc3)oc12 [Licoflavone C],28.1,
O=c1c(-c2ccc(O)cc2)coc2cc(O)cc(O)c12 [Genistein],17.6,
CC(C)=CCc1c(-c2ccc(O)cc2O)oc2c(CC=C(C)C)c(O)cc(O)c2c1=O [Mulberrin],20.6,
CC(C)=CCc1c(O)ccc(-c2coc3cc(O)cc(O)c3c2=O)c1O [Licoisoflavone A],0,
CC(C)=CCc1c(O)cc(O)c2c(=O)c(-c3ccc(O)cc3)coc12 [Lupiwighteone],63.8,
COc1cc2c(cc1OC)-c1cc3ccc4c(c3c(=O)n1CC2)OCO4 [8-Oxoepiberberine],17.9,
O=C(O)C1CCCCN1O (stereo not shown) [N-Hydroxypipecolic acid],19,
COC(=O)[C@@]1(C)CC[C@]2(C(=O)O)CC[C@]3(C)C(=CC[C@@H]4[C@@]5(C)C[C@H](O)[C@H](O)[C@@](C)(CO)[C@@H]5CC[C@]43C)[C@@H]2C1 [Phytolaccagenin],22.3,
CC(C)[C@H](NC(=O)[C@H](CC(=O)O)NC(=O)[C@H](CCCCN)NC(=O)[C@@H](N)CCCN=C(N)N)C(=O)N[C@@H](Cc1ccc(O)cc1)C(=O)O [Thymopentin] (H-RKDVY-OH),,21.6
CSCC[C@H](NC(=O)[C@H](CC(C)C)NC(=O)CNC(=O)[C@H](Cc1ccccc1)NC(=O)[C@H](Cc1ccccc1)NC(=O)[C@H](CCC(N)=O)NC(=O)[C@H](CCC(N)=O)NC(=O)[C@@H]1CCCN1C(=O)[C@H](CCCCN)NC(=O)[C@@H]1CCCN1C(=O)[C@@H](N)CCCN=C(N)N)C(N)=O [Substance P],0,
CC[C@H](C)[C@H](N)C(=O)N[C@@H](C)C(=O)N[C@@H](CCCN=C(N)N)C(=O)N[C@@H](CCCN=C(N)N)C(=O)N[C@@H](Cc1cnc[nH]1)C(=O)N1CCC[C@H]1C(=O)N[C@@H](Cc1ccc(O)cc1)C(=O)N[C@@H](Cc1ccccc1)C(=O)N[C@@H](CC(C)C)C(=O)O [Kinetensin] (H-IARRHPYFL-OH),56.1,
N[C@H](CC(=O)O)C(=O)O [(-)-Aspartic acid],9.6,
Cc1c(N)nc([C@H](CC(N)=O)NC[C@H](N)C(N)=O)nc1C(=O)N[C@H](C(=O)N[C@H](C)[C@@H](O)[C@H](C)C(=O)N[C@H](C(=O)NCCc1nc(-c2nc(C(=O)NCCC[S+](C)C)cs2)cs1)[C@@H](C)O)[C@@H](O[C@@H]1O[C@@H](CO)[C@@H](O)[C@H](O)[C@@H]1O[C@H]1O[C@H](CO)[C@@H](O)[C@H](OC(N)=O)[C@@H]1O)c1cnc[nH]1 [Bleomycin (sulfate)],12.9,
CC(C)=CCC[C@H](C)CC=O [(S)-(-)-Citronellal],6.7,
C[C@@H]1CC[C@@]2(OC1)O[C@H]1C[C@H]3[C@@H]4CC=C5C[C@@H](O)C[C@@H](O[C@@H]6O[C@H](C)[C@H](O)[C@H](O[C@@H]7OC[C@@H](O)[C@H](O)[C@H]7O)[C@H]6O[C@@H]6O[C@@H](C)[C@H](O)[C@@H](O)[C@H]6O)[C@]5(C)[C@H]4CC[C@]3(C)[C@H]1[C@@H]2C [Ophiopogonin D],,50.3
C[C@@H]1CC[C@@]2(OC1)O[C@H]1C[C@H]3[C@@H]4CC=C5C[C@@H](O)C[C@@H](O[C@@H]6O[C@H](C)[C@H](O)[C@H](O[C@@H]7OC[C@@H](O)[C@H](O)[C@H]7O)[C@H]6O[C@@H]6O[C@@H](C)[C@H](O)[C@@H](O)[C@H]6O)[C@]5(C)[C@H]4CC[C@]3(C)[C@H]1[C@@H]2C [Ophiopogonin D'],,6.6
"C[C@@H]1CC[C@@]2(OC1)O[C@H]1C[C@H]3[C@@H]4CC=C5C[C@@H](O)C[C@@H](O[C@@H]6O[C@H](C)[C@H](O)[C@H](O[C@@H]7OC[C@@H](O)[C@H](O)[C@H]7O)[C@H]6O[C@@H]6O[C@H](CO)[C@@H](O)[C@H](O)[C@H]6O)[C@]5(C)[C@H]4CC[C@]3(C)[C@H]1[C@@H]2C [Saponin C, from Liriope muscari]",0,
CCC(C)(O)C(=O)O (stereo not shown) [2-Hydroxy-2-methylbutanoic acid],0,
C[C@@H]1O[C@@H](OC[C@H]2O[C@@H](Oc3c(-c4ccc(OCCO)c(OCCO)c4)oc4cc(OCCO)cc(O)c4c3=O)[C@H](O)[C@@H](O)[C@@H]2O)[C@H](O)[C@H](O)[C@H]1O [Troxerutin],50.2,

Compound,229E Inhibition rate [%],"229E Inhibition rate (229E Inhibition rate, 24 h) [%]"
COc1cc(O)c2c(=O)c(O[C@@H]3O[C@H](CO[C@@H]4O[C@@H](C)[C@H](O)[C@@H](O)[C@H]4O)[C@@H](O)[C@H](O)[C@H]3O)c(-c3ccc(OC)c(O)c3)oc2c1 [Ombuoside],41.9,
C[C@@H]1O[C@@H](OC[C@H]2O[C@@H](Oc3c(-c4ccc(O)cc4)oc4cc(O[C@@H]5O[C@@H](C)[C@H](O)[C@@H](O)[C@H]5O)cc(O)c4c3=O)[C@H](O)[C@@H](O)[C@H]2O)[C@H](O)[C@H](O)[C@H]1O [Robinin],8.6,
O=C1CCNC(=O)N1 [Dihydrouracil],0,
COc1c(O)cc2oc3cc4c(c(O)c3c(=O)c2c1CC=C(C)C)CCC(C)(C)O4 [3-Isomangostin],11.6,
N[C@H](CS)C(=O)O [D-Cysteine],6.6,
O=C[C@H](O)[C@@H](O)[C@H](O)[C@H](O)C(=O)O [D-Glucuronic acid],57.5,
O=C[C@H](O)[C@@H](O)[C@@H](O)[C@H](O)C(=O)O [D-Galacturonic acid (hydrate)],6.7,
O=C(O)[C@@H](O)[C@H](O)[C@H](O)[C@@H](O)C(=O)O [Mucic acid],0,
CC(C)=CCc1c(O)cc2c(c1O)C(=O)C[C@@H](c1ccc(O)cc1)O2 [(2S)-6-Prenylnaringenin],22.5,
CC[C@]12C=CCN3CC[C@]4(C(=C(C(=O)OC)C1)Nc1ccccc14)[C@@H]32 [Tabersonine],0,
O=C(O)CCC(=O)OC[C@@H](NC(=O)C(Cl)Cl)[C@H](O)c1ccc([N+](=O)[O-])cc1 [Chloramphenicol succinate (sodium)],54,
COC(=O)[C@]1(O)C[C@@H](O)[C@@H](O)[C@H](OC(=O)/C=C/c2ccc(O)c(O)c2)C1 [3-O-Caffeoylquinic acid methyl ester],24.2,
COc1cc(CCC(=O)O)ccc1O [Dihydroferulic acid],28.8,
"COc1cc(CCC(=O)O)cc(OC)c1OC [3-(3,4,5-Trimethoxyphenyl)propanoic acid]",55.1,
"COc1cc(C(=O)O)cc(OC)c1OC [3,4,5-Trimethoxybenzoic acid]",11.2,
C[C@H](CCC(=O)O)[C@H]1CC[C@H]2[C@@H]3[C@H](O)C[C@@H]4CC(=O)CC[C@]4(C)[C@H]3C[C@H](O)[C@]12C [3-Oxocholic acid],4.2,
CC[C@H](CC[C@@H](C)[C@H]1CC[C@H]2[C@@H]3CC[C@H]4C[C@@H](O)CC[C@]4(C)[C@H]3CC[C@]12C)C(C)C [Stigmastanol],12.4,
O=c1cc(-c2ccc(O)c(O)c2)oc2c([C@@H]3O[C@H](CO)[C@@H](O)[C@H](O)[C@H]3O)c(O)cc(O)c12 [Orientin],55,
"O=c1cc(-c2ccc(O)c(O)c2)oc2c([C@@H]3O[C@H](CO)[C@@H](O)[C@H](O)[C@H]3O[C@H]3O[C@@H](CO)[C@@H](O)[C@@H](O)[C@@H]3O)c(O)cc(O)c12 [2""-O-beta-L-galactopyranosylorientin]",6.8,
O=c1cc(-c2ccc(O)cc2)oc2cc(O)c([C@@H]3O[C@H](CO)[C@@H](O)[C@H](O)[C@H]3O[C@@H]3OC[C@H](O)[C@H](O)[C@H]3O)c(O)c12 [Isovitexin 2''-O-arabinoside],22.1,
O=c1cc(-c2ccc(O)cc2)oc2cc(O)c([C@@H]3O[C@H](CO)[C@@H](O)[C@H](O)[C@H]3O[C@@H]3O[C@H](CO)[C@@H](O)[C@H](O)[C@H]3O)c(O)c12 [Meloside A],56.2,
O=c1cc(-c2ccc(O)c(O)c2)oc2cc(O[C@@H]3O[C@H](CO)[C@@H](O)[C@H](O)[C@H]3O)c(O)c(O)c12 [6-Hydroxyluteolin 7-glucoside],5.1,
O=c1cc(-c2ccc(O)cc2)oc2c([C@@H]3O[C@H](CO)[C@@H](O[C@@H]4O[C@H](CO)[C@@H](O)[C@H](O)[C@H]4O)[C@H](O)[C@H]3O)c(O)cc(O)c12 [4”-O-Glucosylvitexin],19,
COc1cc2oc(-c3ccc(O)cc3)cc(=O)c2c(O)c1[C@@H]1O[C@H](CO)[C@@H](O)[C@H](O)[C@H]1O[C@@H]1O[C@H](CO)[C@@H](O)[C@H](O)[C@H]1O [Spinosin],16.9,
O=c1cc(-c2ccc(O)cc2)oc2cc(O)c([C@@H]3O[C@H](CO)[C@@H](O)[C@H](O)[C@H]3O)c(O)c12 [Isovitexin],21,
O=c1cc(-c2ccc(O)c(O)c2)oc2cc(O)c([C@@H]3O[C@H](CO)[C@@H](O)[C@H](O)[C@H]3O)c(O)c12 [Isoorientin],51.3,
